# Results from PMC7862700, “An all-to-all approach to the identification of sequence-specific readers for epigenetic DNA modifications on cytosine”.
# Legend:
# Test in all cases: DAPPL (digital affinity profiling via proximity ligation, sequencing); 10 mM Tris-HCl pH 7.5, 50 mM NaCl, 1 mM DTT, 4% glycerol, room temperature, 30 min; GST-TFs on glutathione beads, 16-mer random dsDNA library, 0.1% formaldehyde crosslink after washing; high values mean tight binding
# Settings in all cases: protein: recombinant; tags: N-terminal GST; dsDNA, one strand shown
# FLI1 = molecular target: T1, FLI1 (Homo sapiens, UniProt Q01543 1-452)
# T1 sequence: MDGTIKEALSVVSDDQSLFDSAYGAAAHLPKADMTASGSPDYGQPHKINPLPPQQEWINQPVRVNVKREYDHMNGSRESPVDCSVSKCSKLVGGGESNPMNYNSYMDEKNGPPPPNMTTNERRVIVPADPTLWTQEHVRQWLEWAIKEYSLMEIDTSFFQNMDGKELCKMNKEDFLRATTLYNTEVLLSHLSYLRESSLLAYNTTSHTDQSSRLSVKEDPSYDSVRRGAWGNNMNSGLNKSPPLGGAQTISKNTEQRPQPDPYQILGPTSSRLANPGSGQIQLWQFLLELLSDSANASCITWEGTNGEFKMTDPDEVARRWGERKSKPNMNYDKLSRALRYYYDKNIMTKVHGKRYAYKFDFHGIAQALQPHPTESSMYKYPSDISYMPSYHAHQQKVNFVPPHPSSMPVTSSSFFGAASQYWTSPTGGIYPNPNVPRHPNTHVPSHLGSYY
# Method in brief: (§1)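 In yeast, human transcription factors were expressed with a GST fusion, then pulled down on glutathione beads and given DNA barcodes. Pooled with a tag-only sample, they were exposed to 200 nmole of a 16-mer random double-stranded DNA library (Tris/NaCl/DTT/glycerol buffer, room temperature, 30 min), washed, crosslinked with 0.1% formaldehyde, proximity-ligated using BsaI/T4 ligase for 1 h at 37 °C, PCR-amplified and read on an Illumina NextSeq500. Each hexamer's frequency of reads for a factor, divided by the matching frequency for the tag-only sample, gives the binding signal.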
# ELK1 = molecular target: T2, ELK1 (Homo sapiens, UniProt P19419 1-428)
# T2 sequence: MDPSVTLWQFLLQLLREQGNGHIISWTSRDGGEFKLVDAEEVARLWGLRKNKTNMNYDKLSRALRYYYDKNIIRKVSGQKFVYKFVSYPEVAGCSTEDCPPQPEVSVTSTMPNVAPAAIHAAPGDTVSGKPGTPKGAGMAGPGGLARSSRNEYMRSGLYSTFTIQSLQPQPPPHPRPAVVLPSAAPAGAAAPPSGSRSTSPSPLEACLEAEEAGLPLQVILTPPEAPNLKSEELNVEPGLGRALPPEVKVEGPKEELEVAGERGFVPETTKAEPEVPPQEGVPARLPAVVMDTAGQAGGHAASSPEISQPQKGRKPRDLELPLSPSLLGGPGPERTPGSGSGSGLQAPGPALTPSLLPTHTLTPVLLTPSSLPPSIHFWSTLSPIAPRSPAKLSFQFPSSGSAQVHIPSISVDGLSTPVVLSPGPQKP
# Method in brief: as §1
# GABPA = molecular target: T3, GABPA (Homo sapiens, UniProt Q06546 1-454)
# T3 sequence: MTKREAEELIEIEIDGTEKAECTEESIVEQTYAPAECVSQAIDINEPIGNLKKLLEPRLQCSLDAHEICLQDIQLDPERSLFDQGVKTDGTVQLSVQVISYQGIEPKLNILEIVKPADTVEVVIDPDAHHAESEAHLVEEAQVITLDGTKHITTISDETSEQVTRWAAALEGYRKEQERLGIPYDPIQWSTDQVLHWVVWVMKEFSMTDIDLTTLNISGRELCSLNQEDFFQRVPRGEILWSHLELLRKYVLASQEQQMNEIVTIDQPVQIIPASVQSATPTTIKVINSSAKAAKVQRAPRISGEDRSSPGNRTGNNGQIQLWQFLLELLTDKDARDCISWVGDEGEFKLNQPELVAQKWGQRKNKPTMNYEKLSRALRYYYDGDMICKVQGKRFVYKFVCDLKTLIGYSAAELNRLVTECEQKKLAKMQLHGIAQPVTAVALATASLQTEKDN
# Method in brief: as §1
# ERG = molecular target: T4, ERG (Homo sapiens, UniProt P11308 1-479)
# T4 sequence: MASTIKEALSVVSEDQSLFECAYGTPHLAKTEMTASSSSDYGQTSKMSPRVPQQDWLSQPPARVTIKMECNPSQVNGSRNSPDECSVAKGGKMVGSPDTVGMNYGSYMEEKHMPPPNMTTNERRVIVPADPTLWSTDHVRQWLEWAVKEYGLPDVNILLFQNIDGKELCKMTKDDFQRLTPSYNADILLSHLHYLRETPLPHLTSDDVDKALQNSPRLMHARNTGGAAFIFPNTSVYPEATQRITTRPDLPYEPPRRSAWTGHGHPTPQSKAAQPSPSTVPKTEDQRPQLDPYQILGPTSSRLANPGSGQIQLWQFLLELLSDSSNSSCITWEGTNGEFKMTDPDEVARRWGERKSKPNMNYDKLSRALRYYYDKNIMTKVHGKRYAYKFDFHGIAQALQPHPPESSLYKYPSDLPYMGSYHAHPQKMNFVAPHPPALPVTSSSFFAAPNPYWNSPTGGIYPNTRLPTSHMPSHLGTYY
# Method in brief: as §1
# ELF1 = ELF1 (Homo sapiens, UniProt P32519 1-619)
# Method in brief: as §1
# EHF = molecular target: T5, EHF (Homo sapiens, UniProt Q9NZC4 1-300)
# T5 sequence: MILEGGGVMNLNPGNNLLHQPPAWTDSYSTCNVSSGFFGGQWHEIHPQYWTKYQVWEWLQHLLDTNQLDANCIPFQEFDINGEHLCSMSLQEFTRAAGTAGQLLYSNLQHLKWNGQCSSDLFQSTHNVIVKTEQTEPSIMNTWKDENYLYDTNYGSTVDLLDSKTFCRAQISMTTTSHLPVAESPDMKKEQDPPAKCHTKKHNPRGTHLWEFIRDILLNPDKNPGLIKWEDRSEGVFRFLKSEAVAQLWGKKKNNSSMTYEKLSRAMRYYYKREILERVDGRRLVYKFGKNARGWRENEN
# Method in brief: as §1
# SPI1 = SPI1 (Homo sapiens, UniProt P17947 1-270)
# Method in brief: as §1
# SPIB = SPIB (Homo sapiens, UniProt Q01892 1-262)
# Method in brief: as §1
# ELK3 = molecular target: T6, ELK3 (Homo sapiens, UniProt P41970 1-407)
# T6 sequence: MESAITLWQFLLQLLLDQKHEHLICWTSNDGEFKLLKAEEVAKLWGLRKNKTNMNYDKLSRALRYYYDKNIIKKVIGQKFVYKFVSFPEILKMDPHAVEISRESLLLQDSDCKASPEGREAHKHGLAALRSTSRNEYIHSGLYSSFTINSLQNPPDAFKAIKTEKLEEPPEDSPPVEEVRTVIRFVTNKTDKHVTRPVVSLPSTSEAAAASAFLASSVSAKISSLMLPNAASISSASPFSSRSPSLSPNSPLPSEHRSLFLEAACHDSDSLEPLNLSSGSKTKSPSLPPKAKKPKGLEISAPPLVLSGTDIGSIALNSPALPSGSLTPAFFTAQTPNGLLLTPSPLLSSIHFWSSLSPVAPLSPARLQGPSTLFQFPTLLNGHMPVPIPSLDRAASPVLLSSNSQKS
# Method in brief: as §1
# Chain of ELF1 (P32519 whole entry): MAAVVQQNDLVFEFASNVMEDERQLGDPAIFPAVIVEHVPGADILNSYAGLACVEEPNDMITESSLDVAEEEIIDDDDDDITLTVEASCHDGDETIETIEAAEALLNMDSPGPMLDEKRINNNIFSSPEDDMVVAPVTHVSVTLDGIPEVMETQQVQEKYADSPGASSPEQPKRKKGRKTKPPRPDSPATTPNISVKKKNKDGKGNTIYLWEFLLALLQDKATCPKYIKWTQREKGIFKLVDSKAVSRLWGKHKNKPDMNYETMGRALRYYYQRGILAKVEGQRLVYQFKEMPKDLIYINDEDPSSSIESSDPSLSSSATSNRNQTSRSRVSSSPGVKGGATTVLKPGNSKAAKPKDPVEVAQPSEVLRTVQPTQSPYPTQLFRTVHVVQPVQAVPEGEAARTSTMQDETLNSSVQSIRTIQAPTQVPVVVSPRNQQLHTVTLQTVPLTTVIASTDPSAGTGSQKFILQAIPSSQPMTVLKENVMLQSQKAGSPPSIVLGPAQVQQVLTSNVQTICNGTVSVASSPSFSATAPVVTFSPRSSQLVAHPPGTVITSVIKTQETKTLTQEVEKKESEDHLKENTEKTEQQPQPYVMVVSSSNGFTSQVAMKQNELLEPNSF
# Chain of SPIB (Q01892 whole entry): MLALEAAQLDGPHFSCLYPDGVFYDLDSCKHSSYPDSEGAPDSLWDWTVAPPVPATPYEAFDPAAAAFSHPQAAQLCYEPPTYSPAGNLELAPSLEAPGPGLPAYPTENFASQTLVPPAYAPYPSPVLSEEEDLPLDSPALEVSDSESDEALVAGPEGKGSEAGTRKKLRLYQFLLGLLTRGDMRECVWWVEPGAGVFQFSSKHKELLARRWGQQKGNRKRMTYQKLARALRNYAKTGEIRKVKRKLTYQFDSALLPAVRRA
sequence,measurement,setting,value
TGTACC,binding signal,FLI1,"1.42 fold enrichment (6-mer frequency, TF over GST control)"
same,binding signal,ELK1,"1.36 fold enrichment (6-mer frequency, TF over GST control)"
same,binding signal,GABPA,"1.29 fold enrichment (6-mer frequency, TF over GST control)"
same,binding signal,ERG,"1.26 fold enrichment (6-mer frequency, TF over GST control)"
same,binding signal,ELF1,"1.34 fold enrichment (6-mer frequency, TF over GST control)"
same,binding signal,EHF,"1.35 fold enrichment (6-mer frequency, TF over GST control)"
same,binding signal,SPI1,"1.33 fold enrichment (6-mer frequency, TF over GST control)"
same,binding signal,SPIB,"1.22 fold enrichment (6-mer frequency, TF over GST control)"
same,binding signal,ELK3,"1.28 fold enrichment (6-mer frequency, TF over GST control)"
